Screens deposited in PubChem by National Center for Advancing Translational Sciences (NCATS).
An excerpt weighted towards active compounds, which were near 17% of everything screened.
ATXN2 expr inh = ATXN2 expression inhibition. Potency, µM (series often up to 57 µM), actives largely listed as inhibitors. 0.72% of 360,000 active. HEK-293 ATXN2-luciferase reporter, luminescence, 24 h; also: nearly all actives have a fitted effect of over 55% in size
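qHTS (up to 57 uM final) was run with 24 h compound exposure of reporter cells at 37 °C. Each well was multiplexed: SteadyGlo luminescence measured ATXN2-luciferase expression after a fluorogenic Gly-Phe-AFC viability readout (25 uM final).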
HepG2 tox = HepG2 cytotoxicity, counter-screen for TGF-b inhibitors. 0.76% of 410,000 active. Potency, µM (highest dose often 46.1 µM), usual class: cytotoxic. HepG2 CAGA-GFP viability, ATP luminescence, 18 h
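CellTiter-Glo luminescence gave cytotoxicity after 18 hours at 37 degrees C. The cells were HepG2 CAGA-GFP in 1% FBS DMEM, stimulated with 500 pg/mL TGF-beta after compound addition. %Activity was normalised to no-cell wells (complete cell-killing) and DMSO (no toxicity), and curves were fitted and classified.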
TDP1 cell CPT = DT40-hTDP1 cell growth loss with CPT; chicken DT40 Tdp1-/-;hTDP1 cells + 20 nM CPT, ATP luminescence, 48 h; Potency, µM (highest dose often 46.2 µM), actives largely listed as inhibitors; 12% of 420,000 active; also: nearly all actives have a fitted effect of over 55% in size
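Chicken DT40 Tdp1-/- cells complemented with human TDP1, 400 cells/well, exposed to compounds plus 20 nM camptothecin for at least 48 h at 37 C; viability read as ATP content by CellTiter-Glo luminescence.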
DT40 TDP1 no CPT = qHTS for Inhibitors of human tyrosyl-DNA phosphodiesterase 1 (TDP1): qHTS in cells in absence of CPT; DT40 Tdp1-/- hTDP1 cells, no CPT, ATP luminescence, 48 h; Potency, µM (series often up to 46.2 µM), usual class: inhibitors; 15% of 420,000 active; also: nearly all actives have a fitted effect of over 55% in size
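Cells were dispensed at 400 per well, compounds added by pin tool, plates incubated ≥48 hr at 37 °C, then CellTiter-Glo added for 30 min at room temperature before luminescence reading. Line: DT40 Tdp1-/- complemented with hTDP1; camptothecin omitted.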
TGFb SMAD3 inh = blocks TGF-b signaling | HepG2 CAGA-GFP TGF-b/SMAD3 reporter, GFP fluorescence, 18 h; TGF-beta stimulated, 500 pg/mL final | 1.2% of 410,000 active | Potency, µM (top dose mostly 46.1 µM), hits mostly inhibitors | AID 588855; also: nearly all actives have a fitted effect of over 65% in size
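Inhibition of TGF-beta-driven CAGA-GFP reporter expression in HEPG2 cells is measured by cellular GFP fluorescence after 18 h stimulation with 500 pg/mL recombinant TGF-beta in 1% FBS medium at 37 degrees C.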
ATXN viability = reduces viability in counter-screen for ATXN expression inhibitors. S2 cells (HEK-293 line with an ATXN2-luciferase reporter) viability, CellTiter-Fluor protease fluorescence, 24 h. Potency, µM (top dose mostly 56.7 µM), most hits filed as cytotoxic. 0.49% of 400,000 active. AID 651635; also: nearly all actives have a fitted effect of over 40% in size
Of the large screens only hits and unclear results are named; the others gave an inactive call. Calls follow the shape of the dose curve; as a rule, active = well fitted curve in the direction sought with a large enough effect; inconclusive = small, poorly fitted or top-dose-only effect, or another doubt; inactive = no such curve, though single readings can be large; an effect the other way counts as inactive or inconclusive.

Cc1cccc(N2CCN(C(=O)c3cc(S(=O)(=O)N4CCCC4)cn3C)CC2)c1C	TDP1 cell CPT 23µM, DT40 TDP1 no CPT inconclusive, TGFb SMAD3 inh inconclusive
Cc1cc(C(=O)CCC(=O)N2CCN(c3ccccc3O)CC2)c(C)s1	TDP1 cell CPT inconclusive, DT40 TDP1 no CPT inconclusive
CCCCOc1c(Br)cc(/C=C2\N=C(C)OC2=O)cc1OCC	TDP1 cell CPT 13µM, DT40 TDP1 no CPT inconclusive, ATXN viability inconclusive
O=C1CCCN1CCCNS(=O)(=O)c1cccs1	none
COc1ccc(O)c(C(=O)CC(=O)c2cccnc2)c1	TDP1 cell CPT inconclusive, DT40 TDP1 no CPT inconclusive
CNc1cc(-c2cccc(N(C)C)c2)ncn1	none
CN1CCC2(CC1)N=C(c1ccc(F)cc1)C(=S)N2C(=O)c1ccc(C(C)(C)C)cc1	ATXN2 expr inh 32µM, TDP1 cell CPT 7.3µM, DT40 TDP1 no CPT 5.8µM, TGFb SMAD3 inh inconclusive, ATXN viability inconclusive
Cc1ccccc1-n1c(C)nnc1SC(C)C(=O)NCc1ccco1 (centres undefined)	none (no result: ATXN2 expr inh, ATXN viability)
CC1CCN(S(=O)(=O)c2ccc(C(=O)Nc3nc4ccc(F)cc4s3)cc2)CC1	TDP1 cell CPT inconclusive
CC(OC(=O)c1cc(=O)[nH]c2ccccc12)C(=O)NCc1ccccc1 (centres undefined)	none
CCOC(=O)N1CCN(C(=O)c2oc3ccc(S(=O)(=O)N4CCOCC4)cc3c2C)CC1	none
COc1ccc(-c2oc3ccc(-c4cc(OC)c(OC)c(OC)c4)cc3c2-c2ccc(OC)cc2)cc1	TDP1 cell CPT inconclusive, DT40 TDP1 no CPT inconclusive
CC1(C)Cc2c(c(N3CCOCC3)nc3sc(C(=O)Nc4ccccc4)c(N)c23)CO1	TDP1 cell CPT inconclusive, DT40 TDP1 no CPT inconclusive
COc1ccc(CC2(CO)CCN(Cc3cc4ccccc4o3)CC2)cc1	TDP1 cell CPT 16.4µM, DT40 TDP1 no CPT 16.4µM
Cc1ccc(NC(=O)C(Cc2ccccc2)NS(=O)(=O)c2ccc3c(c2)c(=O)n(C)c(=O)n3C)cc1 (centres undefined)	TDP1 cell CPT 16µM, DT40 TDP1 no CPT inconclusive, TGFb SMAD3 inh inconclusive
O=C(Cc1cccs1)N1CCN(c2ccc([N+](=O)[O-])cc2)CC1	TDP1 cell CPT inconclusive, DT40 TDP1 no CPT inconclusive
CCOc1cc(N2CCOCC2)c(OCC)cc1NC(=O)c1ccccc1C	DT40 TDP1 no CPT inconclusive
Cc1ccc(S(=O)(=O)N2CCCC2CNC(=O)c2ccc(F)c(F)c2)cc1 (centres undefined)	TDP1 cell CPT inconclusive, DT40 TDP1 no CPT 18µM
O=C1c2ccccc2C(Nc2ccc(-c3nc4ccccc4[nH]3)cc2)N1Cc1ccco1 (centres undefined)	TDP1 cell CPT inconclusive, DT40 TDP1 no CPT 18.4µM
Cc1c(C(=O)N2CCOCC2)oc2ccc(S(=O)(=O)N3CCCC3)cc12	ATXN2 expr inh inconclusive
CC(=O)N1CCC(N(C(=O)Nc2ccc(C)c(C)c2)C2CCCC2)CC1	none
CCCOc1ccc(CNC(=O)C(CC)n2nc(C)c3sc4ccccc4c3c2=O)cc1 (centres undefined)	TDP1 cell CPT 21µM, DT40 TDP1 no CPT 23µM (no result: ATXN2 expr inh, ATXN viability)
O=C(Nc1ccc(Oc2cccc(C(F)(F)F)c2)nc1)c1ccccc1	DT40 TDP1 no CPT 13µM
Cc1sc2ncn(CCn3cnc4sc(C)c(C)c4c3=O)c(=O)c2c1C	TDP1 cell CPT inconclusive, DT40 TDP1 no CPT 21µM
S=c1[nH]nc(-c2ccccc2)n1/N=C/c1ccc(-c2ccccc2Cl)o1	TDP1 cell CPT inconclusive, DT40 TDP1 no CPT 13µM, TGFb SMAD3 inh inconclusive, ATXN viability inconclusive
O=C(Nc1ccc(OCC(=O)N2CCC(Cc3ccccc3)CC2)cc1)c1ccco1	TDP1 cell CPT 21µM, DT40 TDP1 no CPT 29µM
CCCN1CCN(CC2=C(C(=O)OCC)C(c3ccc(Cl)cc3)NC(=O)N2)CC1 (centres undefined)	TDP1 cell CPT 26µM, DT40 TDP1 no CPT 26µM
Cc1nc(N)sc1-c1csc(Nc2ccccc2)n1	TDP1 cell CPT inconclusive, DT40 TDP1 no CPT inconclusive
CCCCCC(=O)N1C[C@@H](n2cc(COC(=O)c3ccccc3)nn2)[C@H](O)C[C@@H]1c1ccccc1	DT40 TDP1 no CPT inconclusive
Cc1ccc(C)n1-c1cccc(C(=O)Nc2ccccc2)c1	TDP1 cell CPT inconclusive, DT40 TDP1 no CPT 15µM (no result: ATXN2 expr inh)
CN(Cc1cccc(Cl)c1Cl)C(=O)c1cc(S(=O)(=O)N2CCOCC2)ccc1F	TDP1 cell CPT 16µM, DT40 TDP1 no CPT 21µM
Clc1cccc(-n2ncc3c(NC4CCCCC4)ncnc32)c1	TDP1 cell CPT inconclusive, DT40 TDP1 no CPT 18µM, TGFb SMAD3 inh inconclusive, ATXN viability inconclusive
CC(C)(C)NC(=O)C1C(c2ccccc2)=Nc2ccccc2N1C(=O)c1ccc(C(F)(F)F)cc1 (centres undefined)	TDP1 cell CPT inconclusive, DT40 TDP1 no CPT 16µM (no result: ATXN2 expr inh, HepG2 tox, TGFb SMAD3 inh, ATXN viability)
COc1ccc(NCc2cc3ccccc3[nH]c2=O)cc1	TDP1 cell CPT inconclusive, DT40 TDP1 no CPT inconclusive
COc1ccc2c(c1)c(=O)c(S(=O)(=O)c1ccc(Cl)cc1)cn2Cc1cc(C)ccc1C	DT40 TDP1 no CPT inconclusive
COC(=O)CN1C(=O)COc2ccc(S(=O)(=O)NCc3ccc(Cl)cc3)cc21	none
CCN(CC)c1ncnc2c1cnn2-c1cc(Cl)ccc1C	TDP1 cell CPT 21µM, DT40 TDP1 no CPT 21µM, ATXN viability inconclusive
CCN(CC)c1nc2c(c(=O)n(C)c(=O)n2C)n1CCCc1ccccc1	TDP1 cell CPT 20.6µM, DT40 TDP1 no CPT 23.1µM (no result: ATXN2 expr inh)
